Several values for one entry are separate records, joined by “and”; a condition that tells them apart may be missing. Equal values may be shown once. Among all 5,500 compounds or so, about 2,000 (36%) were called active. Roughly 18% stayed inconclusive and do not appear here. Rule as the data show it: active = normalized growth mostly below about 0.91 (no sharp cut-off); inconclusive = no clear call, values can overlap the other calls; inactive = mostly above about 0.92. The list shows a part of the results.
Test: chemical genetic growth profiling, strain panel (AID 1159580);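 also: tested at 20 µM; growth read once vehicle control cultures reached saturation at 30 °C; 1 = growth at the plate median or of vehicle wells; lower values mean less growth of the strain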
Conditions: S. cerevisiae deletion strains, growth OD

Measured: normalized growth

Nc1ccc(C(=O)O)cc1
inactive: locus YAL021C, strain ccr4, hits give low values 0.984 | locus YAL026C, strain drs2, hits give low values 1.01 | locus YAL030W, strain snc1, hits give low values 1.01 | locus YBL061C, strain skt5, hits give low values 1.02 | locus YBR009C, strain hhf1, hits give low values 0.993 | locus YBR021W, strain FUR4, hits give low values 1.01 | locus YBR023C, strain chs3, hits give low values 1.03 | locus YBR171W, strain sec66, hits give low values 1.02 | locus YBR229C, strain ROT2, hits give low values 0.996 | locus YBR231C, strain swc5, hits give low values 1.04 | locus YBR279W, strain paf1, hits give low values 1.02 | locus YCL011C, strain gbp2, hits give low values 1.01 | locus YCL016C, strain dcc1, hits give low values 1.03 | locus YCL029C, strain bik1, hits give low values 1.01 | locus YCL061C, strain MRC1, hits give low values 1.02 | locus YCL069W, strain vba3, hits give low values 1.01 | locus YCR088W, strain abp1, hits give low values 1.01 | locus YDL005C, strain med2, hits give low values 1.02 | locus YDL035C, strain GPR1, hits give low values 1.01 | locus YDL040C, strain nat1, hits give low values 1.02 | locus YDL074C, strain BRE1, hits give low values 1.03 | locus YDL101C, strain DUN1, hits give low values 1.02 | locus YDL134C, strain PPH21, hits give low values 1.01 | locus YDL185W, strain tfp1, hits give low values 1.03 | locus YDL192W, strain arf1, hits give low values 1.01 | locus YDR001C, strain nth1, hits give low values 1 | locus YDR069C, strain doa4, hits give low values 1.04 | locus YDR101C, strain arx1, hits give low values 0.996 | locus YDR137W, strain rgp1, hits give low values 1.01 | locus YDR159W, strain sac3, hits give low values 1 | locus YDR162C, strain NBP2, hits give low values 1.02 | locus YDR195W, strain ref2 1.04 | locus YDR297W, strain sur2, hits give low values 1.02 | locus YDR318W, strain mcm21, hits give low values 1.01 | locus YDR334W, strain swr1, hits give low values 1.01 | locus YDR335W, strain msn5, hits give low values 1.02 | locus YDR388W, hits give low values 1.01 | locus YDR392W, strain spt3, hits give low values 0.972 | locus YDR502C, strain sam2, hits give low values 1.01 | locus YEL003W, strain gim4, hits give low values 1.02 | locus YEL037C, strain rad23, hits give low values 1.01 | locus YEL061C, strain CIN8 (second series), hits give low values 1.02 | locus YEL061C, strain CIN8, hits give low values 1 | locus YER015W, strain faa2, hits give low values 1.04 | locus YER016W, strain bim1, hits give low values 0.987 | locus YER110C, hits give low values 1.02 | locus YER111C, strain swi4, hits give low values 1.03 | locus YER155C, strain BEM2 (second series), hits give low values 1.04 | locus YER155C, strain BEM2, hits give low values 0.994 | locus YER167W, strain BCK2, hits give low values 1.01 | locus YFR010W, strain ubp6, hits give low values 1.02 | locus YGL078C, strain dbp3, hits give low values 1 | locus YGL086W, strain mad1, hits give low values 1 | locus YGL167C, strain pmr1, hits give low values 1.02 | locus YGL173C, strain kem1, hits give low values 1.03 | locus YGL227W, strain vid30, hits give low values 1 | locus YGL240W, strain doc1, hits give low values 1.03 | locus YGL248W, strain PDE1, hits give low values 1 | locus YGL253W, strain hxk2, hits give low values 1.01 | locus YGR078C, strain PAC10, hits give low values 1 | locus YGR135W, strain pre9, hits give low values 1.02 | locus YGR252W, strain gcn5, hits give low values 1.04 | locus YHR027C, strain rpn1, hits give low values 1.02 | locus YHR030C, strain SLT2, hits give low values 0.999 and 1.11 | locus YHR079C, strain IRE1 (second series), hits give low values 1.01 | locus YHR079C, strain IRE1, hits give low values 1.01 | locus YHR094C, strain hxt1, hits give low values 1.01 | locus YHR129C, strain ARP1, hits give low values 1 | locus YHR142W, strain chs7, hits give low values 0.988 | locus YHR200W, strain rpn10, hits give low values 1.02 | locus YIL066C, strain RNR3, hits give low values 1.01 | locus YIL073C, strain SPO22, hits give low values 1.03 | locus YIL125W, strain kgd1, hits give low values 1.01 | locus YIR030C, strain dcg1, hits give low values 1.02 | locus YJL092W, strain hpr5, hits give low values 1.02 | locus YJL095W, strain BCK1 (second series), hits give low values 1 | locus YJL095W, strain BCK1, hits give low values 1.04 and 1.01 | locus YJL115W, strain asf1, hits give low values 1.02 | locus YJL129C, strain trk1, hits give low values 1.02 | locus YJL134W, strain LCB3, hits give low values 1 | locus YJL154C, strain vps35, hits give low values 1.03 | locus YJL164C, strain tpk1, hits give low values 1 | locus YJL166W, strain qcr8, hits give low values 1.06 | locus YJL168C, strain set2, hits give low values 1.01 | locus YJL187C, strain SWE1 (second series), hits give low values 1.03 | locus YJL187C, strain SWE1, hits give low values 1.02 | locus YJR043C, strain POL32, hits give low values 0.996
